# Results: PubChem BioAssay AID1471 (National Center for Advancing Translational Sciences (NCATS), 2008)
# The whole screen tested about 230,000 compounds, of which about 310 (0.13%) were called active. Roughly 2% stayed inconclusive and do not appear here. This excerpt belongs to a sample that is enriched for actives. Unmarked numbers belong to inactive results. Calls follow the shape of the dose curve; as a rule, active = well fitted activation curve with a large enough effect; inconclusive = small, poorly fitted or top-dose-only effect; inactive = no such curve, though single readings can be large or run the other way.
# Test: qHTS Multiplex Assay to Identify Dual Action Probes in a Cell Model of Huntington: Cytoprotection (ATP); also: nearly all actives have a fitted effect of over 45% in size;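 as to cytoprotection (ATP increase): toxic huntingtin expression switched on by the ecdysone agonist tebufenozide; % of control where 0% means no effect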
# Conditions: PC12 HTT-Q103 induced, ATP luminescence, 40 h; series mostly up to 56.4 µM; cytoprotection (ATP increase): at the top concentration
# Procedure, shortened: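 Quantitative HTS on tebufenozide-induced (100 nM) PC12 cells expressing HTTQ103 exon 1–GFP; compounds tested as a concentration series; survival measured via cellular ATP.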
# Potency is read from the fitted curve at half-maximal effect.
Compound,cytoprotection (ATP increase),Potency
O=C(CSc1ncnc2c1nnn2Cc1ccc(F)cc1)NC1CCCC1,–,1.26 µM (active)
COC(=O)C(C(=O)OC)C1c2ccccc2C=C(C2CC2)N1C(=O)OC (centres undefined),inactive,–
NNc1nnc(NN)c2ccccc12,-57.3%,–
CC(C)(Oc1ccc(C2CC2(Cl)Cl)cc1)C(=O)O (centres undefined),30.1%,–
Nc1nc2c(ncn2[C@@H]2O[C@H](COP(=O)(O)OP(=O)(O)OP(=O)(O)O)[C@@H](O)C2O)c(=O)[nH]1 (some centres undefined),-90.9%,–
C[C@H]1Cc2c(-c3ccccc3)nc3c(c2CO1)CN(C(=O)C1CC1)CC3,-5.29% [at 10 µM],–
CCCCc1nnc(NC(=O)CSc2nc(C)cc(=O)[nH]2)s1,-6.82%,–
CC(C)(CNC(=O)c1ccc(Cl)c(S(=O)(=O)N2CCc3ccccc3C2)c1)N1CCOCC1,-28.4%,–
COc1ccc(OC)c(NC(=O)c2cnn(-c3ccccc3Cl)c2NC(=O)c2ccco2)c1,-18.6%,–
CCCCS(=O)(=O)N1C2=NC(C(=O)OC)=C(C(=O)OC)[C@@H]3N(Cc4ccccc4)c4ccccc4[C@]23C[C@H]1C(=O)OC,21.8% [at 10 µM],–
Cc1cccc(C)c1NC(=O)NC1=CCCN1C,-5.92%,–
COC(=O)C(C(=O)OC)[C@@H](NC=O)c1ccccc1,-30.4%,–
N#Cc1c(-c2ccc(F)cc2)nc(-c2ccccc2)[nH]c1=O,-15.7%,–
N#Cc1ccc(-c2ccc(F)cc2)nc1Sc1ccccc1,-6.63%,–
CCCCC/C=C\C/C=C\CCCCCCCCCC(=O)O,27.2%,–
Oc1ccc(Cl)c2c1CCC2,22.2%,–
COc1ccc2c(c1)O[C@@H](c1ccc3c(c1)OCO3)[C@H](OC(=O)NCCc1ccc(OC)c(OC)c1)C2=O,-180%,–

Compound,cytoprotection (ATP increase),Potency
CCn1c(-c2ccoc2C)n[nH]c1=S,–,5.62 µM (active)
CCn1c(-c2ccncc2)n[nH]c1=S,-8.17%,–
COCCNc1nc2nonc2nc1N(C)Cc1ccc(C)cc1,-6.59% [at 10 µM],–
COCCCNC(=O)C1CC(=O)N(CCc2ccccc2)C1 (centres undefined),-12%,–
COc1ccc(NC(=S)NC2CCS(=O)(=O)C2)cc1 (centres undefined),2.72% [at 0.074 µM],–
C[C@]12CC[C@@H]3c4ccc(O)cc4C[C@@H](CCCCCCCCCS(=O)CCCC(F)(F)C(F)(F)F)C3[C@@H]1CC[C@@H]2O (some centres undefined),2.26%,–
Cc1ccc(CC2(O)CCN(CCOc3ccc(O)cc3)CC2)cc1,-66.8%,–
CC(=O)N1CCN(CC(=O)Nc2ccc(SC(F)F)cc2)CC1,–,5.62 µM (active)
COC(=O)C1=C(C(=O)OC)[C@@H]2N(C)c3ccccc3[C@@]23C[C@@H](C(=O)OC)N(S(=O)(=O)c2cccs2)C3=N1,-27.2% [at 10 µM],–
COc1cccc(CC(=O)N2CCc3nc(COc4ccccc4)c4c(c3C2)CO[C@@H](C)C4)c1,16.2% [at 10 µM],–
CC(=O)OC1C([N+]2(C)CCCCC2)C[C@H]2C3CC[C@H]4C[C@H](OC(C)=O)C([N+]5(C)CCCCC5)CC4(C)C3CCC12C (some centres undefined),-36.3%,–
CC1=C2[C@@H](O)[C@H]([C@@H](C)C(=O)NCCC(C)C)CC[C@@]2(C)C=CC1=O,16%,–
CC(C)=CCC[C@]1(C)[C@@H](CC=C(C)C)C[C@@]2(CC=C(C)C)C(=O)[C@]1(C(=O)C(C)C)C(=O)C(CC=C(C)C)=C2O,-130%,–
CCCCC/C=C\C/C=C\CCCCCCCCCC(N)=O,-31.3%,–
O=C1CCC[C@@H]2CC(N3CCCCC3)C[C@@H]3CCN1[C@H]23 (some centres undefined),-15.5% [at 96.6 µM],–
CCOC(=O)C1=C(C)c2ccccc2OC1(C)C(=O)OCC (centres undefined),11.4%,–
CC(O)[C@@H](N)C(=O)O (some centres undefined),-19.9%,–
